Measured values as given in PMC7819943, “Rice protein-binding microarrays: a tool to detect cis-acting elements near promoter regions in rice”.
Over roughly 39,000 sequences, “fluorescence intensity (a.u.)” has its median near 4,300; the highest 2% begin near 39,000. This is one part of a sample in which the highest values are shown more often than they occur.

Molecular target: T1, OsSMF1 (Oryza sativa, UniProt Q6ZLB0 1-436)
T1 sequence: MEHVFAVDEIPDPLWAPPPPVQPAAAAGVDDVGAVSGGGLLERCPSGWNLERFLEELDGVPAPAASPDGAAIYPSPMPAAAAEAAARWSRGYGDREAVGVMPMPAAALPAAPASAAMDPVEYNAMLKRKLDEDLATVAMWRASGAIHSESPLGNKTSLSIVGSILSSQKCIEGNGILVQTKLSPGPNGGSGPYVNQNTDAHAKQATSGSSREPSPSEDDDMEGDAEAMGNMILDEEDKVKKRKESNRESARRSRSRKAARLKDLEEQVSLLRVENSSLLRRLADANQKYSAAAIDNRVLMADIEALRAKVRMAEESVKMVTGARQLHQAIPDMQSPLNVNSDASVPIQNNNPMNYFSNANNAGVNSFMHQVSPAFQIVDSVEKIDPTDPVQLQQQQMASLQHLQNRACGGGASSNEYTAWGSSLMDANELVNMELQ
Assay: protein-binding microarray (RPBM); PBS, 2% BSA, 51.3 ng/ul salmon testes DNA, 50 uM zinc acetate, 200 nM TF, 25 C, 1 h; high values mean tight binding
Settings: protein: recombinant; tags: N-terminal polyhistidine and DsRed monomer fusion (pET32a); chain copies: 2; label: CyDye5-dUTP incorporated in the synthesized complementary strand; 3' TTTTT single-stranded linker to array surface; dsDNA, one strand shown
Procedure, shortened: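 Binding signal is defined as the fluorescence intensity of each feature in arbitrary units, read on an Axon 4000B scanner. Transcription factors with N-terminal polyhistidine and DsRed fusions came from E. coli BL21-CodonPlus and were purified on Ni–NTA. They were incubated at 200 nM for 1 h at 25 °C on a custom Agilent array that had been made double-stranded with Cy5-dUTP, with 50 µM zinc acetate present, and the array was washed.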

Sequence	binding signal
ACCTACTAATAACTAGTTAATTGTCTATTGTGCCCCTAGTCGGAGTCACCTAGTGCAG	13700 fluorescence intensity (a.u.)
GATGGAGACCCTGTGCGAACTGACAGTAATAGGGCTGGAACGGAGTCACCTAGTGCAG	39400 fluorescence intensity (a.u.)
AGTATATCCTAAAGCGACACTTTACAGTCTCAAGGACATCCGGAGTCACCTAGTGCAG	11200 fluorescence intensity (a.u.)
GTGTAGTTGGAGCGCGCGGTGGAAGATGAACAAGCTCAGCCGGAGTCACCTAGTGCAG	41200 fluorescence intensity (a.u.)
CGCGATCCTGACAGTATATTCTATCTTTGACACAGTCTGACGGAGTCACCTAGTGCAG	3320 fluorescence intensity (a.u.)
GAAATGCCAAGTGTGAGAAGATGACGCACCCAAATGCAACCGGAGTCACCTAGTGCAG	5640 fluorescence intensity (a.u.)
GAGGGTTTTAATTACTCACTGACATGTAGGGTCACGGGGTCGGAGTCACCTAGTGCAG	4390 fluorescence intensity (a.u.)
ATGTTATCGTGCTAGTGTCAGCACATTCTCACTGATATTACGGAGTCACCTAGTGCAG	5330 fluorescence intensity (a.u.)
TTAATGCATACTGACAGCTGTTTATGTGCTTCAAATTTACCGGAGTCACCTAGTGCAG	4700 fluorescence intensity (a.u.)
ATAGTTAGGTGACAATTGACAAGTGTCAAGTTGTGTATGACGGAGTCACCTAGTGCAG	3360 fluorescence intensity (a.u.)
AGATCATTAGTTAGCACATATCATCCACATCATCCTATTTCGGAGTCACCTAGTGCAG	5980 fluorescence intensity (a.u.)
GCCTTTCTCTCCACCGCGATTTCTATATATAAAACGCCCCCGGAGTCACCTAGTGCAG	9620 fluorescence intensity (a.u.)
CAACTGGCCATGTATGCACATGCACCCCAGAGACAACCTACGGAGTCACCTAGTGCAG	3420 fluorescence intensity (a.u.)
TCTTGCCTTCTTGCCCTCCACACTGTCCACGTCTCTCCAACGGAGTCACCTAGTGCAG	4650 fluorescence intensity (a.u.)
CTTATCTACTTGATATTTGCATATGTATACAGTTTTACTGCGGAGTCACCTAGTGCAG	3220 fluorescence intensity (a.u.)
TTCCTCGCGCTCCCACGCCACGCAGCAGCCGCAGATCTCCCGGAGTCACCTAGTGCAG	3630 fluorescence intensity (a.u.)
TCTTTGGATATAAAGCAACTACAATTTCAAAGGTAACCAACGGAGTCACCTAGTGCAG	3460 fluorescence intensity (a.u.)
ATCGTGATGCAAATGTCGAACTTGGAAGATATCCATGGATCGGAGTCACCTAGTGCAG	39000 fluorescence intensity (a.u.)
CCAGTTTTGTCCACGTGGCAGCTGACTCACGGTGGGACCCCGGAGTCACCTAGTGCAG	29200 fluorescence intensity (a.u.)
TTACAGGTGTTGTCATTTTATGTGACCGGTCAGACCGGGCCGGAGTCACCTAGTGCAG	4510 fluorescence intensity (a.u.)
CTCCTCACACATTCCCACGCACACATTTCCCCATGCACATCGGAGTCACCTAGTGCAG	3180 fluorescence intensity (a.u.)
CAATGCTAGCCGCGCAATCTGCGCGGGCCACCATGCTATTCGGAGTCACCTAGTGCAG	3430 fluorescence intensity (a.u.)

Sequence	binding signal
AACCAGCCACGTAGGCGCCACGTCAGCCAAAACTGCTATCCGGAGTCACCTAGTGCAG	35900 fluorescence intensity (a.u.)
CTCACTGACGTAGGTTTATTGTACCTATTCTAATTAAGGCCGGAGTCACCTAGTGCAG	39400 fluorescence intensity (a.u.)
CTTACCATCTCCCCAAGCGGGAGAGTGGACGTCATAATTTCGGAGTCACCTAGTGCAG	45700 fluorescence intensity (a.u.)
CGTCGATTAATTTCCCTGGTAAATACGAAATGTTCATGGTCGGAGTCACCTAGTGCAG	39600 fluorescence intensity (a.u.)
ATCTTAAGCTCCTCATTTCATCTATGATTGGCTTGCTTTACGGAGTCACCTAGTGCAG	3180 fluorescence intensity (a.u.)
AATTGATTTCTCTATAGACAAATAGGGAATGCCAGATTGACGGAGTCACCTAGTGCAG	20100 fluorescence intensity (a.u.)
AGTGCCTATGTGGCGTTGACGTGGCGCTTACGTGGCAATTCGGAGTCACCTAGTGCAG	27500 fluorescence intensity (a.u.)
CGTGACGCGCAGCTCCCTGCAGCCGACCTGGCCACCCACACGGAGTCACCTAGTGCAG	3500 fluorescence intensity (a.u.)
TGTAGGTATAAGAGTGAGTTGGTGAATTATAGGGTAGACTCGGAGTCACCTAGTGCAG	7410 fluorescence intensity (a.u.)
TGGATATTTTCTACCCCTGGACCCAGCTGTCAGATCCAACCGGAGTCACCTAGTGCAG	3250 fluorescence intensity (a.u.)
ATATCGACTACACACTGTTCTTGGCTACATCGATTGATTGCGGAGTCACCTAGTGCAG	4840 fluorescence intensity (a.u.)
CTGAACCATCCGACTCACCACCGGTATTTCTCGGCCATCTCGGAGTCACCTAGTGCAG	3950 fluorescence intensity (a.u.)
CGAGGTTGCCCCTCCCCTCTCCTACGTGGTCGTGCCCCAACGGAGTCACCTAGTGCAG	5410 fluorescence intensity (a.u.)
TTGTTCCTTTACAGTTTACAGTCATCTCTATTGTAGTATTCGGAGTCACCTAGTGCAG	4220 fluorescence intensity (a.u.)
CATCCCCAAACTCCGCCGCCGCCGCCGTCACCGCCGCTCGCGGAGTCACCTAGTGCAG	3700 fluorescence intensity (a.u.)
TTAATGTCCGAACACCTCATACAACGTGACGCGTCAAAACCGGAGTCACCTAGTGCAG	6890 fluorescence intensity (a.u.)
TTAGGCCTCTCACAGTGCTCTTAGCTGGACCGGTGCTACACGGAGTCACCTAGTGCAG	3920 fluorescence intensity (a.u.)
AATCTACTTCCTCCGTTTTATGTTATAAGACTTTCTAGCACGGAGTCACCTAGTGCAG	3140 fluorescence intensity (a.u.)
GCCACGGTCTCGTTGTGATGTTGTGATATTAGGTTCACTGCGGAGTCACCTAGTGCAG	46600 fluorescence intensity (a.u.)
GCTGGTTTGATTAGATCTTCATCCCACGTGGCATTGACGTCGGAGTCACCTAGTGCAG	25100 fluorescence intensity (a.u.)
CATTTCCAAATTACATGTATGAATCCAACCAAAACTTTTCCGGAGTCACCTAGTGCAG	17200 fluorescence intensity (a.u.)
